Potency and outcome data for seven compounds are collected here from PubChem BioAssay (Tox21).

A short description of experiment [1]: A CellTox Green Cytotoxicity Assay to monitor cytotoxicity in HEK293 cells - 32 hour (AID 1224881). Also: nearly all actives have a fitted effect of over 40% in size. The procedure, abridged: (§1)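 Dead-cell fluorescence measured kinetically: asymmetric cyanine dye, HEK293, 600 cells/well, 5 h settle, 23 nL cpd/DMSO, 37 C, reads 0–40 h every 8 h.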
Experiment [2] can be described thus: A CellTox Green Cytotoxicity Assay to monitor cytotoxicity in HepG2 cells - 0 hour (AID 1224882). Also: nearly all actives have a fitted effect of over 35% in size. The method, boiled down:
(§2)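 First, HepG2 cells (600/well) mixed with reagent were plated; second, after 5 h at 37 C they received compounds via pintool; third, fluorescence was measured at 0 h through 40 h at 8 h intervals.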

Experiment [3] can be described thus: A CellTox Green Cytotoxicity Assay to monitor cytotoxicity in HepG2 cells - 32 hour (AID 1224883). Also: nearly all actives have a fitted effect of over 50% in size. The procedure, abridged:
as §2

Experiment [4] is described as follows: A CellTox Green Cytotoxicity Assay to monitor cytotoxicity in HEK293 cells - 8 hour (AID 1224884). Also: nearly all actives have a fitted effect of over 35% in size. The procedure, abridged: as §1
Experiment [5] is described as follows: qHTS RealTime-Glo MT Cell Viability Assay in HepG2 cells - 16 hour (AID 1224885). Also: nearly all actives have a fitted effect of over 50% in size. The procedure, abridged: (§3)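 HepG2 suspension premixed with RealTime-Glo reagents is plated at 600 cells per well and left 5 h at 37 C/5% CO2. Compounds in DMSO then go in, and bioluminescence reflecting viable cell number is recorded over 40 h.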
A general note: Quantitative high-throughput screening tests each substance at several concentrations.

Experiment [6] can be described thus: qHTS RealTime-Glo MT Cell Viability Assay in HEK293 cells - 24 hour (AID 1224886). Also: nearly all actives have a fitted effect of over 50% in size. Also: potency is read from the fitted curve at half-maximal effect. The method, boiled down:
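Reads taken at 0, 8, 16, 24, 32 and 40 h from the same wells. HEK293 cells (600/well) carried RealTime-Glo reagents from seeding, with compound added after a 5 h settle at 37 C.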

Experiment [7] is described as follows: qHTS RealTime-Glo MT Cell Viability Assay in HEK293 cells - 8 hour (AID 1224887). Also: nearly all actives have a fitted effect of over 50% in size. Also: potency is read from the fitted curve at half-maximal effect. The procedure, abridged: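 600 HEK293 cells per well, dispensed already mixed with RealTime-Glo MT reagents. Compound dosing came 5 h later. The same wells were read for luminescence at 0, 8, 16, 24, 32 and 40 h of exposure at 37 C.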
A short description of experiment [8]: A CellTox Green Cytotoxicity Assay to monitor cytotoxicity in HEK293 cells - 16 hour (AID 1224888). Also: nearly all actives have a fitted effect of over 35% in size. The procedure, abridged: as §1
The nature of experiment [9]: qHTS RealTime-Glo MT Cell Viability Assay in HepG2 cells - 0 hour (AID 1224889). Also: nearly all actives have a fitted effect of over 50% in size. The method, boiled down:
as §3

The nature of experiment [10]: A CellTox Green Cytotoxicity Assay to monitor cytotoxicity in HepG2 cells - 8 hour (AID 1224890). Also: nearly all actives have a fitted effect of over 45% in size. The method, boiled down: as §2
A short description of experiment [11]: qHTS assay to identify small molecule antagonists of the estrogen receptor alpha (ER-alpha) signaling pathway using the BG1 cell line in the presence of 0.1 nM 17-beta-estradiol - cell viability counter screen (AID 1259241). Also: nearly all actives have a fitted effect of over 40% in size. The method, boiled down:
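Following 5 days in phenol red-free medium with charcoal-stripped serum, VM7Luc4E2 cells received test compounds alongside 0.1 nM 17beta-estradiol (final) at 37C for 22 hr. Live cells were then quantified via protease-substrate fluorescence.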

Experiment [12] in a line: qHTS assay to identify small molecule antagonists of the androgen receptor (AR) signaling pathway using the MDA cell line in the presence of 0.5 nM R1881 - cell viability counter screen (AID 1259242). Also: nearly all actives have a fitted effect of over 45% in size. The method, boiled down: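 qHTS format. MDA-kb2 (MMTV-luc, AR/GR responsive) + cpd + 0.5 nM R1881 final, 16 hr 37C/0% CO2 → CellTiter-Fluor 30 min → fluorescence intensity.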

The target of experiment [13] is Estrogen receptor (Homo sapiens) (UniProt P03372). In words: qHTS assay to identify small molecule antagonists of the estrogen receptor alpha (ER-alpha) signaling pathway using the BG1 cell line in the presence of 0.1 nM 17-beta-estradiol (AID 1259244). Also: nearly all actives have a fitted effect of over 50% in size. The procedure, abridged: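 Reporter is a stably transfected luciferase under four estrogen responsive elements in VM7Luc4E2 cells expressing native full-length ER-alpha; inhibition of 0.1 nM (final) 17beta-estradiol-driven signal over 22 h is read by luminescence.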
Estrogen receptor (Homo sapiens), sequence (P03372 whole entry, looked up): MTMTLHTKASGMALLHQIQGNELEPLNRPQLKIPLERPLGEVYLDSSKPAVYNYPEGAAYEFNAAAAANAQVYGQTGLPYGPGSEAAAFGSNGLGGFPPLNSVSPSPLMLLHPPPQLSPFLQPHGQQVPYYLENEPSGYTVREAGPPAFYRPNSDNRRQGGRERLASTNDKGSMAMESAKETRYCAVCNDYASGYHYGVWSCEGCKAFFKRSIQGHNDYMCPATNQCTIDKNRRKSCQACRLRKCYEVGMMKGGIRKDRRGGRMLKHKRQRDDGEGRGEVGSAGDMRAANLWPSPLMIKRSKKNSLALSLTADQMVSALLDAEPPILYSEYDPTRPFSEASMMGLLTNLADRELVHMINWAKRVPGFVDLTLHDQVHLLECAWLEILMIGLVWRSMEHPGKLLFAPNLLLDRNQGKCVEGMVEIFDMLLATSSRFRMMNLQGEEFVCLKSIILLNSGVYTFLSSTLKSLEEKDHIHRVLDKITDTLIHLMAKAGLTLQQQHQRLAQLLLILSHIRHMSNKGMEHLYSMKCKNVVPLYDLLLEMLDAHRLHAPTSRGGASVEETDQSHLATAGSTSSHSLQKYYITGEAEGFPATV

A short description of experiment [14]: qHTS assay to identify small molecule HDAC inhibitors (AID 1259364).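 Also: wild-type HCT-116 cells with endogenous class I/II HDAC activity; top concentration of the series differs between compounds; nearly all actives have a fitted effect of over 45% in size.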 The procedure, abridged:
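Quantitative high-throughput format: overnight-seeded HCT-116 cells got compounds for 2 hr at 37C; HDAC-Glo I/II reagent added, 30 min RT, luminescence measured.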

Experiment [15] in a line: qHTS assay to identify small molecule HDAC inhibitors - cell viability counter screen (AID 1259365). The method, boiled down:
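HCT-116 wild-type, overnight attachment; 2hr drug exposure, 37C; CellTiter-Glo luminescent ATP readout after 30min RT.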

The nature of experiment [16]: qHTS assay to identify small molecule agonists of the sonic hedgehog signaling (Shh) pathway - cell viability counter screen (AID 1259366). Also: nearly all actives have a fitted effect of over 50% in size. The method, boiled down: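 Compounds in DMSO were pin-transferred onto 3T3 Gli1-Luc cells that had settled 4hr; plates then stood 24hr at 37C and 5% CO2. One hour before the end, CellTiter-Fluor was added and fluorescence recorded.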

The nature of experiment [17]: qHTS assay to identify small molecule antagonists of the sonic hedgehog signaling (Shh) pathway - cell viability counter screen (AID 1259367). Also: nearly all actives have a fitted effect of over 55% in size. Also: potency is read from the fitted curve at half-maximal effect. The procedure, abridged:
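CellTiter-Fluor signal in conditioned medium-stimulated 3T3 Gli1-Luc cells, 23 hr compound exposure, 37C.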

Experiment [18] is described as follows: qHTS assay to identify small molecule agonists of the sonic hedgehog signaling (Shh) pathway (AID 1259368; calls by dose curve;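 also: NIH/3T3-derived 3T3Gli1-Luc cells carrying a stable Gli1-driven firefly luciferase reporter; series mostly up to about 92 µM; nearly all actives have a fitted effect of over 15% in size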). The method, boiled down: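 Quantitative high-throughput format using a Gli1-driven firefly luciferase reporter line derived from NIH/3T3 cells. After a 24 hr compound treatment at 37 C and 5% CO2, luminescence reported Gli1 response element activity.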

Experiment [19] addresses Androgen receptor (Homo sapiens) (UniProt P10275). The experiment in a line: qHTS assay to identify small molecule antagonists of the androgen receptor (AR) signaling pathway using the MDA cell line in the presence of 0.5 nM R1881 (AID 1259243). Also: nearly all actives have a fitted effect of over 50% in size. Also: potency is read from the fitted curve at half-maximal effect. The procedure, abridged:
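Antagonist mode quantitative HTS in MDA-kb2 MMTV-luciferase cells, agonist R1881 at 0.5 nM final, 16 hr exposure at 37C and 0% CO2, luminescent detection.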

Experiment [20] in a line: qHTS assay to identify small molecule phospholipidosis (PLD) inducers (AID 1259344; active = well fitted curve in the direction sought with a large enough effect; an effect the other way counts as inactive or inconclusive). The procedure, abridged: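 Accumulated phospholipid, stained red by LipidTOX during 24 h compound treatment of HepG2 cells at 37 C, is quantified from images as pit number and intensity, normalised per cell using Hoechst-stained nuclei.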

Several values for one entry are separate records, joined by “and”; a condition that tells them apart may be missing. Identical values can stand only once. Results filed as inconclusive are left out. Activity calls are given as the source filed them. Unless noted, calls follow the shape of the dose curve; as a rule, active = well fitted curve in the direction sought with a large enough effect in the repeat runs; inconclusive = weak or mixed curves; inactive = no such curve, though single readings can be large; an effect the other way counts as inactive or inconclusive.

Androgen receptor (Homo sapiens), sequence (P10275 whole entry, looked up): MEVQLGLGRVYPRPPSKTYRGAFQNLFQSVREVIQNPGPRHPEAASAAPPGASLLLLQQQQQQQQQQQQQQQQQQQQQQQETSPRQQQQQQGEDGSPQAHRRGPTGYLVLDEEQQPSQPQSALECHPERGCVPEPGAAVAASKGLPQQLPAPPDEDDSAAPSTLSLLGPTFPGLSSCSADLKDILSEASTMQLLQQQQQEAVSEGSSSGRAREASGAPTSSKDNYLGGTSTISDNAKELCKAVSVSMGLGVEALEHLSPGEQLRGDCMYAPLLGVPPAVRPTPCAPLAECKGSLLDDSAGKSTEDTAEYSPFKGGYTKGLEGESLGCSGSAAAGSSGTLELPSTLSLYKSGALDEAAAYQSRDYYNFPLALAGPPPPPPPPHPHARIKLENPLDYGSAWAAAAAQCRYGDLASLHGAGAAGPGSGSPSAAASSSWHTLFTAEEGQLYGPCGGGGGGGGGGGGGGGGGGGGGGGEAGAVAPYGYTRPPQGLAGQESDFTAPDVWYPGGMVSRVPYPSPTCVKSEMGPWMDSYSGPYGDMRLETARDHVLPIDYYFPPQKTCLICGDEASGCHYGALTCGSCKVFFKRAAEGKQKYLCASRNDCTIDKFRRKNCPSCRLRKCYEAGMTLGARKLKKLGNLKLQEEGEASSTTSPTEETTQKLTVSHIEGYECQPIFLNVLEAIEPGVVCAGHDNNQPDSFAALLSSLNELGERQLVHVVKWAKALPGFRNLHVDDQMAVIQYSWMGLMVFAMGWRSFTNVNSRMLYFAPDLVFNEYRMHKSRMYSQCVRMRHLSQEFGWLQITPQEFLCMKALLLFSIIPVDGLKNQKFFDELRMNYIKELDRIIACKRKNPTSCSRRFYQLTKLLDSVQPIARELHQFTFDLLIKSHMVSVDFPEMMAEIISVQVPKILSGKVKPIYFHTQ

Take `C[C@H]1O[C@H](OC2[C@@H](O)[C@@H](O)C(O)[C@H](O)[C@H]2O)[C@@H](N)C[C@@H]1N=C(N)C(=O)O` (stereo not given in full): the Potency result in experiment [1], in experiment [2], in experiment [3], in experiment [4], in [5] and in [6] was “inactive” in each case. Besides, the Potency entry in [7], in experiment [8], in experiment [10], in experiment [11], in experiment [12] and in experiment [13] was “inactive” throughout. Further, the Potency result in [14], in experiment [15], in [16], in experiment [17] and in experiment [18] was “inactive” throughout. The call in experiment [9] was inactive.

For the compound `Nc1ccccc1C(=O)OCC(O)CO` (stereo not given), the Potency result in experiment [1], in [2], in [3], in experiment [4], in experiment [5] and in experiment [6] was “inactive” in each case. For the same compound, the Potency entry in [7], in [8], in [10], in experiment [11], in experiment [12] and in experiment [19] was “inactive” each time. Further, the Potency entry in experiment [14], in experiment [15], in experiment [16], in experiment [17] and in experiment [18] was “inactive” in each case. Further, the compound was classed as inactive in [9].

For the compound `O=P(OCC(Br)CBr)(OCC(Br)CBr)OCC(Br)CBr` (stereo not given), the Potency entry in experiment [1], in [2], in [3], in experiment [4], in [5] and in experiment [8] was “inactive” throughout. Moreover, the Potency entry in experiment [10], in [11], in experiment [12], in experiment [14], in [15] and in [18] was “inactive” throughout. Further, the Potency is 27.9 µM (active) in experiment [6]; 24.9 µM (active) in experiment [7]; 31 µM (active) and 51.7 µM (active) in experiment [19]; 55.2 µM (active) in [17]. In addition, in [9], the call was inactive.

For `CCOP(=S)(S)OCC`, the Potency entry in experiment [1], in experiment [2], in [3], in experiment [4], in [5] and in experiment [6] was “inactive” throughout. The Potency result in [7], in [8], in experiment [10], in experiment [11], in experiment [12] and in [19] was “inactive” throughout. Also, the Potency entry in experiment [14], in experiment [16], in [17] and in experiment [18] was “inactive” in each case. In addition, the call in [9] was inactive.

As to `CCCCCCCCCCCCCCCl`, the Potency entry in experiment [1], in experiment [2], in [3], in experiment [4], in experiment [5] and in [6] was “inactive” each time. The Potency result in experiment [7], in [8], in experiment [10], in experiment [11], in [12] and in experiment [13] was “inactive” each time. The Potency result in experiment [14], in experiment [15], in [16], in [17] and in experiment [18] was “inactive” each time. Besides, in [9], the compound was classed as inactive.

`CC(Cl)C(=O)O` (stereo not given): the Potency result in experiment [1], in experiment [2], in experiment [3], in experiment [4], in experiment [5] and in [6] was “inactive” in each case. Also, the Potency entry in experiment [7], in [8], in experiment [10], in experiment [11], in experiment [12] and in experiment [19] was “inactive” in each case. Further, the Potency entry in experiment [14], in [16], in [17] and in [18] was “inactive” throughout. For the same compound, the compound was called inactive in [9].

Turning to `CCC1(C2=NCCN2)Cc2ccccc2O1` (stereo not given), the Potency result in experiment [1], in experiment [2], in [3], in experiment [4], in experiment [5] and in experiment [6] was “inactive” throughout. The Potency result in experiment [7], in experiment [8], in [10], in [11], in experiment [12] and in experiment [19] was “inactive” each time. Besides, the Potency entry in experiment [13], in [14], in experiment [15], in experiment [16], in experiment [17] and in [18] was “inactive” each time. For the same compound, the call in experiment [9] and in [20] was inactive.
